Values joined by “and” are separate entries in the source; they are usually repeats but may differ in a detail not shown here. Equal entries are not always repeated. Results filed as inconclusive are left out. Active and inactive are the calls of the source. Unless noted, calls follow the shape of the dose curve; as a rule, active = well fitted curve in either direction with a large enough effect (not every such curve was filed as active); inconclusive = small, poorly fitted or top-dose-only effect, or another doubt; inactive = flat fitted curve, though single readings scatter.
Assays:
[1] = Stat Signaling Pathway (AID 446); settings: ME-180 (cervical carcinoma) SIE beta-lactamase reporter, IL-6 stimulated, 5 h;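 also: ME-180 cervical cancer cells given 40 pM IL-6 alongside compound; SIE-controlled beta-lactamase reporter measured as 460/530 nm FRET emission ratio; % is scaled to controls: 0 for no effect and ±100 for the full control effect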
In short: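 Compound effects on IL-6-induced STAT reporter activity were measured in ME-180 cells. After overnight culture, cells were co-treated with 40 pM IL-6 for 5 hrs before beta-lactamase substrate loading at room temperature.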

[2] = target: Glucocorticoid receptor (Homo sapiens) (UniProt P04150); experiment: GR-GFP Redistribution (AID 450;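 active = compounds whose dose series gives a full or clear partial fitted curve of increased nuclear translocation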; also: potency is read from the fitted curve at half-maximal effect); settings: U2OS GR-GFP nuclear translocation, laser cytometry, 2 h
[3] = target: Glucocorticoid receptor (Homo sapiens) (UniProt P04150); experiment: GR-EFC Redistribution (AID 451; calls by dose curve; also: potency is read from the fitted curve at half-maximal effect); settings: CHO-K1 GR-EFC translocation, beta-gal luminescence, 2 h
In short: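 CHO-K1 cells stably expressing nuclear-localized β-gal enzyme acceptor and GR fused C-terminally to the enzyme donor fragment; ligand-driven nuclear translocation restores β-gal by complementation. Compounds titrated up to 46 uM final, 2 h at 37 °C; luminescence read.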

[4] = target: Mitogen-activated protein kinase 10 (Mus musculus) (UniProt Q61831); experiment: JNK3 AlphaScreen Assay (AID 530); settings: JNK3 lysate, c-Jun phosphorylation; series mostly up to 57.1 µM;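 also: kinase came from lysate of stimulated human HepG2 cells; signal reports phosphorylation of biotinylated GST-cJun 1-79 at Ser73 with 10 µM ATP; % is scaled to controls: 0 for no effect and ±100 for the full control effect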
In short: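 Phosphorylation of biotinylated GST-cJun(1-79) at Ser73 is measured by AlphaScreen proximity luminescence. Enzyme is JNK3 in HepG2 lysates activated with interleukin-1beta and tumor necrosis factor alpha; ATP is 10 uM final.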

[5] = target: 3',5'-cyclic-AMP phosphodiesterase 4B (Homo sapiens) (UniProt Q07343); experiment: qHTS Assay for Inhibitors of PDE-IV (AID 607; active = well fitted activation curve with a large enough effect in the main read-out, with a control signal flat, not every such curve was filed as active; also: % of control where 0% means no effect); settings: HEK293 ACTOne CNG channel cells, membrane potential fluorescence; series mostly up to 22.9 µM
In short: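 ACTOne HEK293 cells carry a modified cAMP-gated CNG channel and express endogenous PDE4; plated 1000 cells/well, compounds up to 22.9 uM final. Membrane-potential dye fluorescence (ex 535/em 590) was read; parental cells received 10 uM forskolin + 100 uM RO 20-1724.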

[6] = at 38 µM (top of the series) unless noted

Glucocorticoid receptor (Homo sapiens), sequence (P04150 whole entry, looked up, the tested form may be a part): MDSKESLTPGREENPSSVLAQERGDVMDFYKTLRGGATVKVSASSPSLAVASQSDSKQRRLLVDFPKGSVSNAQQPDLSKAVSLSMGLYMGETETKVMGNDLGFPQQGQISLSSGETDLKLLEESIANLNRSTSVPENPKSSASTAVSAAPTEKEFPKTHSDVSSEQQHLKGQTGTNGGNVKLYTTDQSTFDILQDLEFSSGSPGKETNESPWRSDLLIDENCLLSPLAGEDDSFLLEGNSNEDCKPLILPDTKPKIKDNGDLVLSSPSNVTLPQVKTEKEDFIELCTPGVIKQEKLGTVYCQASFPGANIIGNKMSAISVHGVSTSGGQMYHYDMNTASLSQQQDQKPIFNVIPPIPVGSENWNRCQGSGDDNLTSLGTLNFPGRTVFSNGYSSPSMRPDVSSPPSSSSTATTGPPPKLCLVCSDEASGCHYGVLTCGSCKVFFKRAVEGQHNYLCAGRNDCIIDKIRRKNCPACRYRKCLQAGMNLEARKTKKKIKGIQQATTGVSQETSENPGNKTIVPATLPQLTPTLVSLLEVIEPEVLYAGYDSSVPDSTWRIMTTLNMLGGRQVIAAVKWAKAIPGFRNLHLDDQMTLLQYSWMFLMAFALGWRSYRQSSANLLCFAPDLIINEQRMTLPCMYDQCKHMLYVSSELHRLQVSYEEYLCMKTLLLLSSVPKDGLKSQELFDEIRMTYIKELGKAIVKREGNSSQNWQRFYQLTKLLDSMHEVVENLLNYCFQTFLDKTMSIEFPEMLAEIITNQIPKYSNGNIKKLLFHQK
3',5'-cyclic-AMP phosphodiesterase 4B (Homo sapiens), sequence (Q07343 whole entry, looked up): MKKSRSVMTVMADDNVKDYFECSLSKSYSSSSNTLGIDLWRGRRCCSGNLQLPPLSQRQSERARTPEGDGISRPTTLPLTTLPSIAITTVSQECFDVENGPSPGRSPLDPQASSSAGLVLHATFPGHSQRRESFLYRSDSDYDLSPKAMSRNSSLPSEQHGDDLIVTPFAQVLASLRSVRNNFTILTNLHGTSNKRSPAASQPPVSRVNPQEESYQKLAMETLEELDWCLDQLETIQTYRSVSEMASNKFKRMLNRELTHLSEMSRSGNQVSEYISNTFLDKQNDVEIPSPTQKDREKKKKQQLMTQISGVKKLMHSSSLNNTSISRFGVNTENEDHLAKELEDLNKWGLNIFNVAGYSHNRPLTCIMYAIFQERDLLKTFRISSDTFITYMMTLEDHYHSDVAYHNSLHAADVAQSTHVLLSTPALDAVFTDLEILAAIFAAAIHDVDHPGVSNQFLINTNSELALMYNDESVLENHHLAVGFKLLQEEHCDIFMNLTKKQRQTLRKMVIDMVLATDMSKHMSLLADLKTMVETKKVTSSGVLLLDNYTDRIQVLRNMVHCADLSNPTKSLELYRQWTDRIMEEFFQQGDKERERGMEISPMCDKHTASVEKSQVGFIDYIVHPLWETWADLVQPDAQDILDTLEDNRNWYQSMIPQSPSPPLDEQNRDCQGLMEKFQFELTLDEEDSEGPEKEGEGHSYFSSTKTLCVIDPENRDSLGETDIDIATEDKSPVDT

CC(N)=O
inactive: activity, negative = inhibition [1, 6] 13.9% | Potency [2] > 46 µM | Potency [3] > 46 µM | outcome [4] | Potency [5]

COc1ccc(C(=O)NCc2cccnc2)cc1C(=O)NCc1cccnc1
inactive: activity, negative = inhibition ([1]; at 17.2 µM (top of the series)) 2.24% | activity, negative = inhibition ([1]; at 38 µM (top of the series)) -27.6% | Potency [2] > 46 µM and > 20.6 µM | Potency [3] > 46 µM and > 20.6 µM | outcome [4] | Potency [5]

CCCn1c(=O)c2[nH]c(-c3ccc(S(=O)(=O)O)cc3)nc2n(CCC)c1=O
inactive: activity, negative = inhibition [1, 6] 42.3% | Potency [2] > 46 µM | Potency [3] > 46 µM | outcome [4] | Potency [5]

O=C(O)C1=CCCN(CCON=C(c2ccccc2)c2ccccc2)C1
inactive: activity, negative = inhibition [1, 6] -1.1% | Potency [2] > 46 µM | Potency [3] > 46 µM | outcome [4] | Potency [5]

CC1CNCCN1S(=O)(=O)c1cccc2cnccc12 (stereo not given)
inactive: activity, negative = inhibition [1, 6] -1.62% [at 17.2 µM] | Potency [2] > 20.6 µM

c1ccc2nc(C3=NCCN3)ccc2c1
inactive: activity, negative = inhibition [1, 6] 0.247% | Potency [2] > 46 µM | Potency [3] > 46 µM | outcome [4] | Potency [5]

NCCCCN=C(N)N
inactive: activity, negative = inhibition [1, 6] -20.8% | Potency [2] > 46 µM | Potency [3] > 46 µM | outcome [4] | Potency [5]

N[C@@H](Cc1ccc(O)c(I)c1)C(=O)O
inactive: activity, negative = inhibition [1, 6] 5.15% [at 17.2 µM] | Potency [2] > 20.6 µM

O=[N+]([O-])c1cccc2cn[nH]c12
inactive: activity, negative = inhibition ([1]; at 17.2 µM (top of the series)) -4.16% | activity, negative = inhibition ([1]; at 38 µM (top of the series)) -5.67% | Potency [2] > 46 µM and > 20.6 µM | Potency [3] > 46 µM | outcome [4] | Potency [5]

O=C1Cc2c([nH]c3ccc(Br)cc23)-c2ccccc2N1
active: activity, negative = inhibition [1, 6] -29.2%
inactive: Potency [2] > 46 µM | Potency [3] > 46 µM | outcome [4] | Potency [5]

C[C@H](O)C(=O)C1=Nc2c(nc(N)[nH]c2=O)NC1
inactive: activity, negative = inhibition [1, 6] -2.31% | Potency [2] > 46 µM | Potency [3] > 46 µM | outcome [4] | Potency [5]

CCCCCCN(CCCCCC)C(=O)Cc1c(-c2ccc(F)cc2)[nH]c2ccccc12
inactive: activity, negative = inhibition [1, 6] 6.88% | Potency [2] > 46 µM | Potency [3] > 46 µM | outcome [4] | Potency [5]

COc1ccc(NC(=O)c2ccc(-c3ccc(-c4noc(C)n4)cc3C)cc2)cc1N1CCN(C)CC1
inactive: activity, negative = inhibition [1, 6] -18.9% | Potency [2] > 46 µM | Potency [3] > 46 µM | outcome [4] | Potency [5]

Cn1cc(C(=O)OCC2CCN(CCNS(C)(=O)=O)CC2)c2ccccc21
inactive: activity, negative = inhibition [1, 6] -18.9% | Potency [2] > 46 µM | Potency [3] > 46 µM | outcome [4] | Potency [5]

O=C(c1ccc2c(c1)OCCO2)N1CCCCC1
inactive: activity, negative = inhibition [1, 6] 25% | Potency [2] > 46 µM | Potency [3] > 46 µM | outcome [4] | Potency [5]

Cc1nc(N=Nc2ccc(S(=O)(=O)O)cc2S(=O)(=O)O)c(COP(=O)(O)O)c(C=O)c1O
inactive: activity, negative = inhibition [1, 6] 5.69% | Potency [2] > 46 µM | Potency [3] > 46 µM | outcome [4] | Potency [5]

COc1ccccc1N1CCN(CCCCNC(=O)c2ccc3ccccc3c2)CC1
inactive: activity, negative = inhibition ([1]; at 17.2 µM (top of the series)) 5.11% | activity, negative = inhibition ([1]; at 38 µM (top of the series)) -1.2% | Potency [2] > 46 µM and > 20.6 µM | outcome [4] | Potency [5]

CC(C)NC[C@H](O)COc1ccc(CC(N)=O)cc1
inactive: activity, negative = inhibition ([1]; at 17.2 µM (top of the series)) 2.19% and -5.69% | activity, negative = inhibition ([1]; at 38 µM (top of the series)) 0.94% and 14.3% | Potency [5]

Nc1nc2ccc(Cl)cc2c2nc(-c3ccco3)nn12
inactive: activity, negative = inhibition [1, 6] 3.22% | Potency [2] > 46 µM | Potency [3] > 46 µM | outcome [4] | Potency [5]

Fc1ccc(CN(C2=NCCN2)c2c(Cl)cccc2Cl)cc1
inactive: activity, negative = inhibition [1, 6] -4.64% | Potency [2] > 46 µM | Potency [3] > 46 µM | outcome [4] | Potency [5]

O=c1[nH]c2ccccc2c2ccccc12
inactive: activity, negative = inhibition [1, 6] -7.28% | Potency [2] > 46 µM | Potency [3] > 46 µM | outcome [4] | Potency [5]

CN(C)CCC(c1ccc(Br)cc1)c1ccccn1 (stereo not given)
inactive: activity, negative = inhibition [1, 6] 1.22% [at 17.2 µM]

CCCc1c(OCCCOc2ccc(OCC(=O)O)cc2)ccc(C(C)=O)c1O
inactive: activity, negative = inhibition [1, 6] 11.2% | Potency [2] > 46 µM | Potency [3] > 46 µM | outcome [4] | Potency [5]

O=c1cc(-c2ccccc2)[nH]c2nc(Cl)ccc12
inactive: activity, negative = inhibition [1, 6] -25.2% | Potency [2] > 46 µM | Potency [3] > 46 µM | outcome [4] | Potency [5]

Source: PubChem BioAssay (NCATS)
